Experimental data published in the supplement of paper PMC6555819.

How the values were obtained:
Test in all cases: PBM binding z-score (relative to random genomic background probes); higher = stronger binding; sequences stand for … in GC…GCGATTGACAGCGTAGAATGAAGG
[1] = system: FXR:RXRa (NR concentration 270 nM, RXRa partner concentration 90 nM)
Summary of the method: (§1)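 Binding buffer was PBS pH 7.4 with 2% milk, 0.02% Triton X-100, 1 mM DTT, 0.2 mg/mL BSA and 0.4 mg/ml salmon testes DNA. In it, ligand-free nuclear receptor dimers were incubated 1 h on custom Agilent 4×180K protein-binding microarrays carrying double-stranded probes. Antibodies against each partner (one per run) detected binding, and z-scores were calculated against random background probes after regression normalization of scanned fluorescence.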

[2] = system: LXRa:RXRa (NR concentration 270 nM, RXRa partner concentration 90 nM)
Summary of the method: as §1

[3] = system: LXRa homodimer (NR concentration 270 nM)
Summary of the method: as §1

[4] = system: LXRb:RXRa (NR concentration 270 nM, RXRa partner concentration 90 nM)
Summary of the method: as §1

[5] = system: LXRb homodimer (NR concentration 270 nM)
Summary of the method: as §1

[6] = system: PPARa:RXRa (NR concentration 270 nM, RXRa partner concentration 90 nM)
Summary of the method: as §1

[7] = system: PPARg:RXRa (NR concentration 180 nM, RXRa partner concentration 90 nM)
Summary of the method: as §1

[8] = system: PPARg:RXRa 270nM:90nM, anti-RXR (NR concentration 270 nM, RXRa partner concentration 90 nM)
Summary of the method: as §1

[9] = system: PPARg:RXRa 30nM:10nM, anti-RXR (NR concentration 30 nM, RXRa partner concentration 10 nM)
Summary of the method: as §1

[10] = system: PPARg:RXRa 90nM:30nM, anti-RXR (NR concentration 90 nM, RXRa partner concentration 30 nM)
Summary of the method: as §1

[11] = system: PPARg:RXRa DBDmut IVT, anti-RXR (DBD mutation: RXRa K156A/R161A, NR concentration 270 nM, RXRa partner concentration 90 nM)
Summary of the method: as §1

[12] = system: PPARg:RXRa IVT, anti-PPARg (NR concentration 270 nM, RXRa partner concentration 90 nM)
Summary of the method: as §1

[13] = system: PPARg DBDmut:RXRa IVT, anti-PPARg (DBD mutation: PPARg1 K132A/R137A, NR concentration 270 nM, RXRa partner concentration 90 nM)
Summary of the method: as §1

[14] = system: PPARg DBDmut IVT, anti-PPARg (DBD mutation: PPARg1 K132A/R137A, NR concentration 270 nM)
Summary of the method: as §1

[15] = system: PPARg homodimer (NR concentration 180 nM)
Summary of the method: as §1

[16] = system: PXR:RXRa (NR concentration 270 nM, RXRa partner concentration 90 nM)
Summary of the method: as §1

[17] = system: PXR homodimer (NR concentration 270 nM)
Summary of the method: as §1

[18] = system: RARa:RXR (NR concentration 270 nM, RXRa partner concentration 90 nM)
Summary of the method: as §1

[19] = system: RARa homodimer (NR concentration 270 nM)
Summary of the method: as §1

[20] = system: RARb:RXRa (NR concentration 270 nM, RXRa partner concentration 90 nM)
Summary of the method: as §1

Sequence | PBM binding z-score [1] | PBM binding z-score [2] | PBM binding z-score [3] | PBM binding z-score [4] | PBM binding z-score [5] | PBM binding z-score [6] | PBM binding z-score [7] | PBM binding z-score [8] | PBM binding z-score [9] | PBM binding z-score [10] | PBM binding z-score [11] | PBM binding z-score [12] | PBM binding z-score [13] | PBM binding z-score [14] | PBM binding z-score [15] | PBM binding z-score [16] | PBM binding z-score [17] | PBM binding z-score [18] | PBM binding z-score [19] | PBM binding z-score [20]
GATACAGGGTCAGCTAGAGGCCGGAGTATGGAAA | 4.48 | 2.56 | -0.44 | 2.17 | -0.594 | 4.57 | 3.61 | 3.41 | 0.716 | 2.13 | 1.03 | 2.37 | -0.293 | 0.124 | 1.78 | 2.59 | -0.0586 | 3.41 | 0.211 | 4.12
ACTATTAGTTGACTTAGGGCAATCGATACGACGC | 0.199 | 0.203 | 0.0491 | 0.176 | 0.464 | -0.0585 | 0.814 | 0.195 | 0.373 | 0.365 | 0.335 | 0.292 | 1.13 | 0.914 | 0.761 | 0.304 | 0.241 | 0.866 | 0.707 | 0.668
CCTGCTAGGCCATGGTCAGCTAATCTACAGTATG | -0.543 | -0.565 | -0.936 | -0.753 | -0.769 | -0.617 | 0.069 | -0.552 | -0.451 | -0.579 | 1.36 | 0.103 | -0.241 | -1.56 | -0.736 | -0.665 | -0.705 | -0.631 | -0.715 | 0.929
GCTGCAAGGTCAGGTTGGTCAGCTAACGGGTACG | 4.43 | 2.88 | 0.0795 | 2.36 | 0.0855 | 3.65 | 1.36 | 2.37 | 0.236 | 1.42 | 1.24 | 1.7 | -0.124 | -0.859 | 1.91 | 2.44 | -0.0524 | 3.02 | 0.176 | 4.4
CTTATTAGTTGACCATAAGGGCAACCGAAGCTCG | 0.831 | 0.356 | 0.185 | 0.373 | 0.837 | 0.629 | 0.439 | 0.266 | 0.208 | 0.259 | 0.601 | 0.869 | 1.18 | 1.03 | 0.708 | 0.686 | 0.516 | 0.781 | 1.3 | 1.72
GTACCAAGGTGAATGGGTCGTTGATGAGTAGGCG | 0.456 | 0.288 | -0.238 | 0.0453 | -0.983 | 1.71 | 1.26 | 1.19 | 0.195 | 0.732 | 1.52 | 2.44 | 0.0637 | -0.57 | 1.22 | 0.325 | 0.284 | 0.784 | 0.00879 | 1.64
TCGAGTAGGTTAGTCGGGTCATTCAGCCAACATA | 1.62 | 1.62 | 0.312 | 1.98 | -0.941 | 3.14 | 1.39 | 2.4 | 1.36 | 1.95 | 2.57 | 3.67 | -0.174 | -0.903 | 1.13 | 2.57 | 1.01 | 2.77 | -0.535 | 1.79
TCTCGGAGGACGCGAAGGTCAGAGCTTTCCAGAG | 0.524 | 0.815 | -0.319 | 0.715 | -1.33 | 1.69 | -0.182 | 1.06 | 1.62 | 1.21 | 0.846 | -0.0947 | -1.23 | -1.47 | 0.0628 | 1.33 | -0.286 | 1.61 | -0.357 | 2.7
GCTGCTAGGTCAACTGATGGACAGCTAAAGCTCG | 3.98 | 2.38 | -0.308 | 1.66 | 0.0379 | 3.46 | 2.8 | 2.99 | 0.269 | 1.92 | 4.96 | 4.05 | -0.737 | -0.4 | 0.547 | 1.05 | -0.677 | 1.9 | -0.785 | 4.12
CCTAGTTGGTCAAGGTCATACACGCTATAGGTAC | 4.77 | 4.27 | 2.86 | 3.52 | 0.89 | 3.97 | 2.79 | 3.21 | 1.22 | 2.74 | 2.28 | 3.11 | 0.777 | 1.26 | 3.11 | 4.21 | 3.04 | 4.33 | 2.79 | 4.04
AGTCAAAGTTCAGGACGAGGGAACGTAAAGCACG | 3.73 | 3.68 | 0.988 | 1.57 | 0.379 | 3.05 | 4.52 | 4.88 | 1.99 | 3.87 | -0.374 | 1.46 | 0.293 | 0.513 | 2 | 2.12 | 0.898 | 2.09 | 0.539 | 4.2
ATCTCTAGGTAAAAGTTCAGTGACTCCCGAGGAT | 1.09 | 2.16 | 1.64 | 1.38 | 0.749 | 4.12 | 8.08 | 8.15 | 8.38 | 8.98 | 2.54 | 3.69 | 1.46 | 1.46 | 1.59 | 2.36 | 1.59 | 1.97 | 0.841 | 2.39
CCTACTGGGCCGAAGGTCATTGATTCCAATGCTC | 2.23 | 2.47 | 1.02 | 2.44 | -0.461 | 4.85 | 9.28 | 9.02 | 8.18 | 10.3 | 1.48 | 5.21 | -0.502 | -0.797 | 1.81 | 2.9 | 0.597 | 3.05 | 0.247 | 2.88
CATCAAAGTTCAAGGTAACGTAACAGAAAGCAGC | 6.68 | 5.7 | 3.88 | 3.79 | 2.13 | 4.66 | 3.59 | 4 | 1.71 | 2.82 | 0.753 | 1.84 | 1.29 | 1.96 | 2.92 | 4.19 | 2.76 | 3.44 | 2.21 | 5.31
